PubChem BioAssay (Tox21)
Records with an inconclusive call do not appear. Active and inactive are the calls of the source. Unless noted, calls follow the shape of the dose curve; as a rule, active = well fitted curve in the direction sought with a large enough effect in the repeat runs; inconclusive = weak or mixed curves; inactive = no such curve, though single readings can be large; an effect the other way counts as inactive or inconclusive.

Key:
[1] = qHTS assay for small molecule agonists of the p53 signaling pathway (AID 651631; calls by dose curve; also: nearly all actives have a fitted effect of over 15% in size)
How it was run: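 p53RE-bla HCT-116 cells; compounds 16 h, 37 °C; LiveBLAzer B/G FRET substrate 2 h RT; fluorescence intensity read-out, qHTS format.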

[2] = qHTS assay for small molecule agonists of the p53 signaling pathway - cell viability (AID 651633; calls by dose curve;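 also: p53RE-bla HCT reporter cells with a stable beta-lactamase p53 reporter; series mostly up to about 83 µM; nearly all actives have a fitted effect of over 30% in size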)
How it was run: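 p53RE-bla cells, seeded at 4,000 per well and rested 5 h at 37 C/5% CO2, received compounds in DMSO for 16 h at 37 C. CellTiter-Glo was then added, and luminescence was read after 30 min at room temperature to gauge cytotoxicity.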

[3] = qHTS assay for small molecules that induce genotoxicity in human embryonic kidney cells expressing luciferase-tagged ATAD5 - cell viability (AID 651634; calls by dose curve; also: nearly all actives have a fitted effect of over 25% in size)
How it was run: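 Cytotoxicity counter-readout: after 15.5 hr compound treatment at 37C, live-cell protease activity in ATAD5-luciferase HEK293T cells measured by CellTiter-Fluor fluorescence, 30 min development at 37C.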

[4] = qHTS assay for small molecule disruptors of the mitochondrial membrane potential - cell viability (AID 720634; calls by dose curve;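 also: human HepG2 liver cancer cells; series mostly up to about 83 µM; nearly all actives have a fitted effect of over 20% in size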)
How it was run: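 Cytotoxicity was quantified from ATP content by CellTiter-Glo luminescence in the same wells as the MMP dye read-out. HepG2 (2,000 cells/well) were plated overnight and exposed to compounds for 1 hr at 37 C.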

[5] = qHTS assay for small molecule disruptors of the mitochondrial membrane potential (AID 720635); also: potency is read from the fitted curve at half-maximal effect
How it was run: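 HepG2 cells (2,000/well) attached overnight at 37C, then took compound for 1 hr at 37C, 5% CO2. Mito-MPS dye was added for 30 min; fluorescence was read at 490/535 nm (monomers) and 540/590 nm (aggregates).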

[6] = qHTS assay to test for compound auto fluorescence at 590 nm (red) in HepG2 cells (AID 720674)
How it was run: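 Compound auto-fluorescence is scored relative to Rose Bengal sodium, measured at 540/590 nm in live HepG2 cultures after 1 hr compound contact (37 C, 5% CO2).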

[7] = qHTS assay to test for compound auto fluorescence at 535 nm (green) in HepG2 cells (AID 720675)
[8] = qHTS assay to test for compound auto fluorescence at 460 nm (blue) in HEK293 cells (AID 720678)
How it was run: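 Cells were seeded and left to adhere for 4-5 hr at 37C. Compounds were then pin-transferred. After an overnight incubation at 37C under 5% CO2, intrinsic fluorescence at 405/460 nm was measured and referenced to triamterene.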

[9] = qHTS assay to test for compound auto fluorescence at 590 nm (red) in HEK293 cells (AID 720679)
How it was run: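 Each well held 2,000 HEK293 cells in medium containing 10% dialyzed FBS. Following 4-5 hr attachment at 37C, 23 nL test compound or DMSO was added; plates sat overnight, and red fluorescence (540/590nm) was recorded.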

[10] = qHTS assay to test for compound auto fluorescence at 535 nm (green) in HEK293 cells (AID 720680)
[11] = qHTS assay to test for compound auto fluorescence at 460 nm (blue) in HEK293 cell free culture (AID 720681)
How it was run: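 Test compounds were pinned into cell-free culture medium (DMEM with 10% FBS) and fluorescence was read directly at Ex/Em 405/460 nm. Signals were expressed as fluorescence equivalents of triamterene, with DMSO vehicle as control.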

[12] = qHTS assay to test for compound auto fluorescence at 535 nm (green) in HEK293 cell free culture (AID 720682)
How it was run: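 Cell-free medium (DMEM, 10% FBS) receives compound or DMSO by pintool. Plate read directly at Ex 485/Em 535 nm. Signal converted to fluorescein equivalency.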

[13] = qHTS assay to test for compound auto fluorescence at 590 nm (red) in HEK293 cell free culture (AID 720683)
How it was run: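 Tox21 10K library compounds were pinned into cell-free DMEM with 10% FBS and fluorescence was read at excitation 540 nm. Activity is expressed as Rose Bengal sodium equivalency.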

[14] = qHTS assay to test for compound auto fluorescence at 590 nm (red) in HepG2 cell free culture (AID 720684)
How it was run: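 Ex 540 / Em 590 nm read of compound in cell-free MEM (10% FBS). Rose Bengal sodium reference.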

[15] = qHTS assay to test for compound auto fluorescence at 460 nm (blue) in HepG2 cell free culture (AID 720685)
How it was run: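 Cell-free plates of MEM plus 10% FBS received 23 nL compound or DMSO vehicle; blue-channel (405/460 nm) intensity scored against triamterene as reference fluorophore.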

[16] = qHTS assay to test for compound auto fluorescence at 535 nm (green) in HepG2 cell free culture (AID 720686)
[17] = qHTS assay to test for compound auto fluorescence at 460 nm (blue) in HepG2 cells (AID 720687)
How it was run: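 Cells (2,000/well in MEM with 10% FBS) attached overnight at 37 C, then were exposed to compound or DMSO for 1 hr at 37 C, 5% CO2. Fluorescence read at Ex/Em 405/460 nm, expressed as triamterene-equivalent signal.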

[18] = target: Glucocorticoid receptor (Homo sapiens) (UniProt P04150); assay: qHTS assay to identify small molecule antagonists of the glucocorticoid receptor (GR) signaling pathway (AID 720692; active = well fitted inhibition curve with a large enough effect in the signal ratio in the repeat runs, not every such curve was filed as active; the % refers to the signal ratio)
How it was run: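 Inhibition of dexamethasone-driven (5 nM final) beta-lactamase expression was measured in GRE-reporter HeLa cells over 18 h at 37C. Fluorescence was read after 2 h with the B/G FRET substrate at room temperature.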

[19] = target: Glucocorticoid receptor (Homo sapiens) (UniProt P04150); assay: qHTS assay to identify small molecule agonists of the glucocorticoid receptor (GR) signaling pathway (AID 720691; active = well fitted activation curve with a large enough effect in the signal ratio in the repeat runs, not every such curve was filed as active; the % refers to the signal ratio)
How it was run: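 Agonist-mode qHTS in HeLa cells stably expressing a glucocorticoid-response-element beta-lactamase reporter. Fluorescence intensity read with FRET substrate (2 h, room temperature) after 18 h compound treatment at 37 C.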

[20] = qHTS assay for small molecules that induce genotoxicity in human embryonic kidney cells expressing luciferase-tagged ATAD5 (AID 651632); also: nearly all actives have a fitted effect of over 15% in size
How it was run: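 A rise in luciferase signal from ATAD5-tagged HEK293T cells marks genetic stress. Cells were exposed to compounds for 16 hr at 37C, 5% CO2, then luciferase was quantified after a 30 min room-temperature incubation with Amplite.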
% is scaled to controls: 0 for no effect and ±100 for the full control effect.

Glucocorticoid receptor (Homo sapiens), sequence (P04150 whole entry, looked up): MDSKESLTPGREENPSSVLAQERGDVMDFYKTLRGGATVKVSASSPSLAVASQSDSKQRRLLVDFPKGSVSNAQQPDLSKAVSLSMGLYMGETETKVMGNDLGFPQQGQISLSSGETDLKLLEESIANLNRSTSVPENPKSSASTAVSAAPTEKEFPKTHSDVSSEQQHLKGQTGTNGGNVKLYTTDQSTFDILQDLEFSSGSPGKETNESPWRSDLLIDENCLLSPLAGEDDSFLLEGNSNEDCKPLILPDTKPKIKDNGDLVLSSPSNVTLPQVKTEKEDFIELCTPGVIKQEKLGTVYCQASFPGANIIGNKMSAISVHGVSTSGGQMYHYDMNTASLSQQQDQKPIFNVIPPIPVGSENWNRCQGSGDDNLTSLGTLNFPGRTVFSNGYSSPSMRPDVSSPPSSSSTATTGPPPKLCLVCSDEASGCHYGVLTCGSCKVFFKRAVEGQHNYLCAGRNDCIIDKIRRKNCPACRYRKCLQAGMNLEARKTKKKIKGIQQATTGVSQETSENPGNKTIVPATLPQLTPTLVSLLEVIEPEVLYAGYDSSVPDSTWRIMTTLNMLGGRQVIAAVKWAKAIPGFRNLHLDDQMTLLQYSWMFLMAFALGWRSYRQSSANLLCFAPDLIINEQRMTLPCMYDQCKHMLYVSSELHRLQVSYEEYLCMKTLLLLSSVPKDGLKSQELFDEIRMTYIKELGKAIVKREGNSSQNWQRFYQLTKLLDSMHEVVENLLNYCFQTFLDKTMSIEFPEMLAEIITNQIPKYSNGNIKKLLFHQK

O=C1OC(=O)c2cc(Oc3ccc4c(c3)C(=O)OC4=O)ccc21
inactive: outcome [1] | outcome [2] | Potency [3] | outcome [4] | Potency [5] | outcome [6] | outcome [7] | outcome [8] | outcome [9] | outcome [10] | outcome [11] | outcome [12] | outcome [13] | outcome [14] | outcome [15] | outcome [16] | outcome [17]

O=C(O)c1ccccc1C(=O)OCc1ccccc1
inactive: outcome [1] | outcome [2] | Potency [3] | outcome [4] | outcome [6] | outcome [7] | outcome [8] | outcome [9] | outcome [10] | outcome [11] | outcome [12] | outcome [13] | outcome [14] | outcome [15] | outcome [16] | outcome [17] | outcome [18]

CC(=O)Nc1ccc(C)cc1
inactive: outcome [1] | outcome [2] | Potency [3] | outcome [4] | outcome [6] | outcome [7] | outcome [8] | outcome [9] | outcome [10] | outcome [11] | outcome [12] | outcome [13] | outcome [14] | outcome [15] | outcome [16]

NC(=O)C1(N2CCCCC2)CCN(CCCC(=O)c2ccc(F)cc2)CC1
inactive: outcome [1] | outcome [2] | Potency [3] | outcome [4] | Potency [5] | outcome [6] | outcome [7] | outcome [8] | outcome [9] | outcome [10] | outcome [11] | outcome [12] | outcome [13] | outcome [14] | outcome [16] | outcome [17]

Cc1ccccc1OCC1CO1 (centres undefined)
inactive: outcome [1] | outcome [2] | Potency [3] | outcome [4] | outcome [6] | outcome [7] | outcome [8] | outcome [9] | outcome [10] | outcome [11] | outcome [12] | outcome [13] | outcome [14] | outcome [16] | outcome [17] | Potency [19] | outcome [18]

C=C(C)C(=O)OC
inactive: outcome [1] | outcome [2] | Potency [3] | outcome [4] | Potency [5] | outcome [6] | outcome [7] | outcome [8] | outcome [9] | outcome [10] | outcome [11] | outcome [12] | outcome [13] | outcome [14] | Potency [19]

c1ccc(CNc2ncnc3nc[nH]c23)cc1
inactive: outcome [1] | outcome [2] | Potency [3] | outcome [4] | outcome [6] | outcome [7] | outcome [8] | outcome [9] | outcome [10] | outcome [11] | outcome [12] | outcome [13] | outcome [14] | outcome [15] | outcome [16] | outcome [17] | Potency [19]
active: Potency [5] 54.5 µM

CCS(=O)(=O)CCn1c([N+](=O)[O-])cnc1C
inactive: outcome [1] | outcome [2] | Potency [3] | outcome [4] | Potency [5] | fluorescence, relative to Rose Bengal [6] 0.187% [at 18.6 µM] | fluorescence, % of fluorescein control [7] -0.217% [at 18.6 µM] | fluorescence, % of triamterene [8] -0.271% [at 18.6 µM] | fluorescence, % of fluorescent control [9] 0.0006% [at 18.6 µM] | fluorescence, % of fluorescein [10] 0.101% [at 18.6 µM] | fluorescence, % of fluorescent control [11] 0.0677% [at 18.6 µM] | activity change [12] 0.0328% [at 18.6 µM] | fluorescence, % of fluorescent control [13] -0.106% [at 18.6 µM] | fluorescence, % of Rose Bengal [14] 0.0121% [at 18.6 µM] | fluorescence, % of fluorescein control [16] -0.0978% [at 18.6 µM] | fluorescence, % of fluorescent control [17] 0.0125% [at 18.6 µM]

CCNC(=O)NCCCOc1cccc(CN2CCCCC2)c1
inactive: outcome [1] | outcome [2] | Potency [3] | outcome [4] | outcome [6] | outcome [7] | outcome [8] | outcome [9] | outcome [10] | outcome [11] | outcome [12] | outcome [13] | outcome [14] | outcome [15] | outcome [16] | outcome [17]

CCC(C)(C)C1CCC(=O)CC1
inactive: outcome [1] | outcome [2] | Potency [3] | outcome [4] | Potency [5] | outcome [6] | outcome [7] | outcome [8] | outcome [9] | outcome [10] | outcome [11] | outcome [12] | outcome [13] | outcome [14] | outcome [15] | outcome [16] | outcome [17]

CC1=NN(c2ccc(S(=O)(=O)O)cc2)C(=O)C1N=Nc1ccccc1 (centres undefined)
inactive: outcome [1] | outcome [20] | outcome [2] | outcome [4] | outcome [6] | outcome [7] | outcome [8] | outcome [9] | outcome [10] | outcome [11] | outcome [12] | outcome [13] | outcome [14] | outcome [15] | outcome [17] | Potency [19] | outcome [18]

CCC1COC(=O)O1 (centres undefined)
inactive: outcome [1] | outcome [2] | Potency [3] | outcome [4] | Potency [5] | outcome [6] | outcome [7] | outcome [8] | outcome [9] | outcome [10] | outcome [11] | outcome [12] | outcome [13] | outcome [14] | outcome [16] | outcome [17] | Potency [19]

Cc1ccc(S(=O)(=O)NC(=O)NC2CCCCCCC2)cc1
inactive: outcome [1] | outcome [2] | Potency [3] | outcome [4] | Potency [5] | outcome [6] | outcome [7] | outcome [8] | outcome [9] | outcome [10] | outcome [11] | outcome [12] | outcome [13] | outcome [14] | outcome [15] | outcome [17]
